Reference: PubChem BioAssay AID848 (Columbia University Molecular Screening Center, 2007)
The campaign covered roughly 93,000 compounds. About 160 (0.17%) were called active. The sample as a whole holds a higher share of actives than the screen did. Unmarked numbers belong to inactive results.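 Rule for the calls: active = cell count reduction exceeding the screen mean by over 5 SD, scaled to untreated wells per plate (cut at about 78% in these data); inactive = the rest.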

Assay: HUVEC nuclei count loss under TNFa – imaging, Hoechst nuclei count, cytotoxicity control for VCAM1 expression modulator project, primary screen (AID 848);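 note: cells counted after 24 h of TNF alpha exposure following the 1 h pretreatment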
Details: HUVEC TNFalpha-stimulated, at 2 µM, stronger effect = higher value
Molecule `CN(C)Cc1ccccc1C1(O)c2ccccc2CSc2ccccc21` (configuration not stated) has a cell count reduction of 12.2%.
Molecule `COc1cccc2cc(C(=O)N3CCN(C(=O)c4ccccc4)CC3)c(=O)oc12` has a cell count reduction of -19.2%.
`C(=N/N1CCN(c2ccccc2)CC1)/c1cccs1` gave a cell count reduction of -6.5%.
With `Fc1ccccc1COc1ccccc1CNCc1ccncc1` the cell count reduction was 2.6%.
`Cc1ccc(N2CCN(C3=NC(=O)/C(=C\c4cccs4)S3)CC2)cc1` showed a cell count reduction of -5.4%.
In the case of `Cc1ccc(/C=N/NC(=O)c2sccc2OCc2ccc(F)cc2)cc1`, the cell count reduction is reported as -8.8%.
`O=C(NC1CC1)c1ccc2c(c1)NC(=O)c1ccccc1S2` showed a cell count reduction of -13.8%.
Work on `CCC(C(=O)NCc1ccc(OC)cc1)n1nc(C)n2c(cc3occc32)c1=O` (configuration not stated) yielded a cell count reduction of -4.6%.
`Cc1ccc(NC(=O)CN2CCc3ccccc3C2)cc1` showed a cell count reduction of -11.7%.
Molecule `CC1CC(C)CN(C(=O)CSc2nnc(CSc3ncccn3)n2C)C1` (configuration not stated) has a cell count reduction of -24.8%.
Work on `O=C(CSc1nc2ccccc2o1)N1c2ccccc2Sc2ccc(Cl)cc21` yielded a cell count reduction of 4.3%.
In the case of `Cc1ccc(-n2c(CNc3ccc(F)cc3)nnc2SCC(=O)N2CCOCC2)cc1`, the cell count reduction is reported as -20.7%.
`Cc1cc([N+](=O)[O-])c(N2CCC[C@@H]2C(=O)O)c([N+](=O)[O-])c1` gave a cell count reduction of -11.9%.
`COC(=O)c1ccc(C2C(Oc3ccccc3C)C(=O)N2CCc2ccc(OC)c(OC)c2)cc1` (configuration not stated) gave a cell count reduction of -15.9%.
`CCOc1cccc(SCc2noc(C(=O)NC(C)C)c2C(=O)O)c1` showed a cell count reduction of -41.1%.
Work on `O=C(Nc1ccccc1)O/N=C1\CCCCC1c1ccc([N+](=O)[O-])cc1[N+](=O)[O-]` (configuration not stated) yielded a cell count reduction of -15.6%.
`O=C(NCc1cccnc1)c1cccnc1Sc1ccc(Cl)cc1` gave a cell count reduction of -20.6%.
In the case of `CC(C)C(=O)Nc1cccc(NC(=S)NC(=O)C(c2ccccc2)c2ccccc2)c1`, the cell count reduction is reported as -31.2%.
Molecule `CC(=O)N1CCc2cc(S(=O)(=O)Nc3ccccc3N3CCN(C)CC3)ccc21` has a cell count reduction of -25.4%.
Work on `CCCCNC(=O)c1onc(CSc2cccc(OC)c2)c1C(=O)O` yielded a cell count reduction of 10.5%.
Molecule `Cc1cccc(CCNS(=O)(=O)c2ccc(S(=O)(=O)NC3CCCC3)cc2)c1` has a cell count reduction of -9.6%.
Work on `Cc1cccc(NC(=O)Cn2cc(C(=O)c3ccco3)c3ccccc32)c1` yielded a cell count reduction of 7.3%.
`Cc1nn(Cc2ccc(C(=O)N3N=C(C(F)F)CC3(O)C(F)F)cc2)c(C)c1[N+](=O)[O-]` (configuration not stated) showed a cell count reduction of -3.7%.
Work on `COc1ccc(Nc2nc(Cl)nc(NCc3ccco3)n2)cc1` yielded a cell count reduction of -4.3%.
Molecule `COc1cc(OC)c(/C=N/NC(=O)c2ccc([N+](=O)[O-])cc2)cc1Br` has a cell count reduction of -34.5%.
In the case of `S=c1[nH]nc(-c2ccc(Cl)cc2)n1CC1CCCO1` (configuration not stated), the cell count reduction is reported as 3.6%.
`COCn1c(COc2ccccc2)nc2ccccc21` gave a cell count reduction of 19.1%.
`C=C(Br)Cn1c(CCCC)nc2ccccc21` showed a cell count reduction of -33.6%.
With `COCc1nc2ccccc2n1Cc1ccccc1Br` the cell count reduction was 91% (active).
For `CCCOc1ccc(C2NC(=O)NC(c3ccccc3)=C2C(C)=O)cc1OCC` (configuration not stated), the cell count reduction was -12.4%.
`COC(=O)c1ccc(CSc2ccc3nnc(-c4ccccc4)n3n2)o1` gave a cell count reduction of -24%.
In the case of `Clc1ccc(-c2nnc(-c3ccccc3)nc2N2CCSCC2)cc1`, the cell count reduction is reported as -18.9%.
For `CCc1ccc(C2C(C#N)=C(N)Oc3n[nH]c(CC(=O)OC)c32)cc1` (configuration not stated), the cell count reduction was -7.4%.
In the case of `CCCCNC(=O)CCNC(=O)c1ccc(C(C)(C)C)cc1`, the cell count reduction is reported as -20.6%.
Molecule `CC(C)N(c1ccccc1)c1ncnc(NCCC(=O)O)c1[N+](=O)[O-]` has a cell count reduction of -22.2%.
`O=C(Nc1cccn(Cc2c(Cl)cccc2Cl)c1=O)c1ccc(Cl)cc1` showed a cell count reduction of -3.1%.
Work on `Cc1[nH]n(-c2ccccc2)c(=O)c1CCOC(=O)c1ccc(C(F)(F)F)cc1` yielded a cell count reduction of -15.1%.
`N/C(=N\OC(=O)CCC1CCCCC1)c1ccccn1` gave a cell count reduction of -18.3%.
Work on `CCOC(=O)N1CCN(C(=O)CSc2ccc(Cl)cc2)CC1` yielded a cell count reduction of -31.7%.
`CCOC(=O)N1CCN(C(=O)COc2ccc(Br)cc2)CC1` gave a cell count reduction of -23.5%.
In the case of `CCOC(=O)N1CCN(C(=O)COc2ccc(Cl)cc2C)CC1`, the cell count reduction is reported as 89.8% (active).
Work on `Cn1ncc(Br)c1C(=O)NCc1cccs1` yielded a cell count reduction of 4.8%.
With `O=C(NCc1cccs1)c1ccc2c(c1)ncn2C1CCCC1` the cell count reduction was 87.9% (active).
With `COc1ccccc1-n1cnc2cc(C(=O)NCC3CCCO3)ccc21` (configuration not stated) the cell count reduction was -9.3%.
`CCOC(=O)c1sc(NC(=O)c2ccncc2)nc1C` gave a cell count reduction of 3.6%.
In the case of `O=C(CSc1ccccc1)Nc1ccc(NC(=O)c2ccco2)cc1`, the cell count reduction is reported as -13%.
For `Cc1ccccc1OC(=O)Cn1c(C(F)(F)F)nc2ccccc21`, the cell count reduction was -16.4%.
